# The panel holds about 79,000 compounds, 15% with a hit somewhere; the sample as a whole holds those more often. A number with no mark means an inactive call. Active and inactive are the calls of the source. No stated cut-off is given here; in the data, active means growth inhibition above about 70%; inactive means the rest.
# Legend:
# [1] = NCI Yeast Anticancer Drug Screen. Data for the rad52 strain (AID 147);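 further: 0% = growth of vehicle-treated control cultures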; conditions: S. cerevisiae rad52 mutant growth inhibition, active compounds read high
# How it was run: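 Yeast strain carrying a DNA damage repair alteration was exposed to test compounds. Growth inhibition was measured relative to vehicle-treated controls.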
# [2] = NCI Yeast Anticancer Drug Screen. Data for the wt1 strain (AID 149);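 further: 0% = growth of vehicle-treated wt1 cultures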; conditions: S. cerevisiae wt1 strain (SPY 50644) growth inhibition, active compounds read high
# How it was run: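 Measured: growth of wt1 yeast under compound versus vehicle treatment, reported as inhibition.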
# [3] = NCI Yeast Anticancer Drug Screen. Data for the rad50EPP+ strain (AID 151);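 further: 0% = growth of vehicle-treated control cultures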; conditions: S. cerevisiae rad50 mutant strain, active compounds read high
# How it was run: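 Yeast strain carrying rad50 alteration (rad50EPP+) exposed to compounds; growth inhibition measured relative to vehicle-treated controls.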
# [4] = NCI Yeast Anticancer Drug Screen. Data for the mgt1 strain (AID 153); conditions: S. cerevisiae mgt1 mutant growth inhibition, active compounds read high
# How it was run: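 Yeast mgt1 strain (DNA repair/cell-cycle alteration panel) exposed to compounds; growth inhibition measured relative to vehicle-treated controls.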
# [5] = NCI Yeast Anticancer Drug Screen. Data for the rad50 strain (AID 155);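 further: 0% = growth of vehicle-only cultures of the same strain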; conditions: S. cerevisiae rad50 strain growth inhibition, active compounds read high
# How it was run: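 Growth of the mutant yeast was measured after compound exposure and referenced to vehicle-treated cultures.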
# [6] = NCI Yeast Anticancer Drug Screen. Data for the mec2-1 strain (AID 157); conditions: S. cerevisiae mec2-1 strain, active compounds read high
# How it was run: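 mec2-1 yeast strain, carrying an alteration in DNA damage repair or cell cycle control, was exposed to compounds; growth inhibition was measured relative to vehicle-treated controls.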
# [7] = NCI Yeast Anticancer Drug Screen. Data for the rad14 strain (AID 159);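 further: 0% = growth of vehicle-treated control cultures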; conditions: S. cerevisiae rad14 strain growth inhibition, active compounds read high
# How it was run: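 Here, inhibition of yeast growth was measured after compound exposure, using a strain with a genetic defect in DNA damage repair and vehicle-treated cultures as the reference.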
# [8] = NCI Yeast Anticancer Drug Screen. Data for the CLN2oe strain (AID 163);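 further: 0% = growth of vehicle-only control cultures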; conditions: S. cerevisiae CLN2oe strain, active compounds read high
# How it was run: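 Yeast cells carrying a defined cell-cycle control alteration were exposed to test compounds. Growth inhibition was scored against vehicle-treated control cultures.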
# [9] = NCI Yeast Anticancer Drug Screen. Data for the cln2 rad14 strain (AID 165);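 further: 0% = growth equal to vehicle treated cultures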; conditions: S. cerevisiae cln2 rad14 strain, active compounds read high
# How it was run: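 Yeast carrying cln2 and rad14 alterations (cell cycle control and DNA damage repair) were exposed to compounds. Growth inhibition was measured against vehicle-treated controls.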
# [10] = NCI Yeast Anticancer Drug Screen. Data for the bub3 strain (AID 167); conditions: S. cerevisiae bub3 mutant strain, active compounds read high
# How it was run: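 Whole-cell yeast assay. The mutant strain was incubated with compounds, and growth inhibition was determined by comparison with vehicle-treated cells.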
# [11] = NCI Yeast Anticancer Drug Screen. Data for the wt2 strain (AID 169);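 further: 0% = growth of vehicle-treated yeast cultures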; conditions: S. cerevisiae wt2 strain growth inhibition, active compounds read high
# How it was run: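 Yeast cells were exposed to test compounds, and growth inhibition was measured relative to vehicle-treated controls.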
# [12] = NCI Yeast Anticancer Drug Screen. Data for the mlh1 strain (AID 171);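 further: 0% = growth of vehicle-treated control cultures of the same strain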; conditions: S. cerevisiae mlh1 strain growth inhibition, active compounds read high
# How it was run: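 Yeast carrying a defined genetic alteration in DNA damage repair or cell cycle control were exposed to test compounds. Growth inhibition was measured relative to vehicle-treated controls.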
# [13] = NCI Yeast Anticancer Drug Screen. Data for the sgs1 strain (AID 173);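 further: 0% = growth of vehicle-only control cultures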; conditions: S. cerevisiae sgs1 mutant, active compounds read high
# How it was run: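 Yeast mutant strains carrying defined defects in DNA damage repair or cell cycle control were exposed to test compounds. Growth inhibition was scored against vehicle-treated controls.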
# [14] = NCI Yeast Anticancer Drug Screen. Data for the mlh1 rad18 strain (AID 175); conditions: S. cerevisiae mlh1 rad18 strain growth inhibition, active compounds read high
# How it was run: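 Growth inhibition of the yeast strain was measured after compound exposure and expressed relative to vehicle-treated controls. The strain carries defined defects in DNA damage repair.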
# [15] = NCI Yeast Anticancer Drug Screen. Data for the rad18 strain (AID 177); conditions: S. cerevisiae rad18 mutant growth inhibition, active compounds read high
# How it was run: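 Yeast carrying a defined DNA damage repair alteration were exposed to compounds. Growth inhibition was expressed relative to vehicle-treated controls.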
# [16] = at 5.0 µM (retest, dose inferred, filed as 0.5)
# [17] = at 50.0 µM (retest, dose inferred, filed as 5.0)
compound,measurement,setting,value
CN1CCc2ccccc2C1Cc1ccccc1NC(=O)c1sc2ccccc2c1Cl (stereo not given),growth inhibition,[1]; at 1.2 µM,-35%
same,growth inhibition,[1]; at 3.7 µM,-38%
same,growth inhibition,[1]; at 11.0 µM,-15%
same,growth inhibition,[1]; at 33.0 µM,-8%
same,growth inhibition,[1]; at 100.0 µM,93% (active)
same,growth inhibition,[2]; at 1.2 µM,-23%
same,growth inhibition,[2]; at 3.7 µM,-22%
same,growth inhibition,[2]; at 11.0 µM,-13%
same,growth inhibition,[2]; at 33.0 µM,22%
same,growth inhibition,[2]; at 100.0 µM,88% (active)
same,growth inhibition,[3]; at 1.2 µM,-21%
same,growth inhibition,[3]; at 3.7 µM,-9%
same,growth inhibition,[3]; at 11.0 µM,19%
same,growth inhibition,[3]; at 33.0 µM,68%
same,growth inhibition,[3]; at 100.0 µM,83% (active)
same,growth inhibition,[4]; at 1.2 µM,-19%
same,growth inhibition,[4]; at 3.7 µM,-24%
same,growth inhibition,[4]; at 11.0 µM,19%
same,growth inhibition,[4]; at 33.0 µM,95% (active)
same,growth inhibition,[4]; at 100.0 µM,93% (active)
same,growth inhibition,[5]; at 1.2 µM,-33%
same,growth inhibition,[5]; at 3.7 µM,-36%
same,growth inhibition,[5]; [16],8%
same,growth inhibition,[5]; at 11.0 µM,-22%
same,growth inhibition,[5]; at 33.0 µM,29%
same,growth inhibition,[5]; [17],97% (active)
same,growth inhibition,[5]; at 50.0 µM,96.8% (active)
same,growth inhibition,[5]; at 100.0 µM,90% (active)
same,growth inhibition,[6]; at 1.2 µM,-39%
same,growth inhibition,[6]; at 3.7 µM,-29%
same,growth inhibition,[6]; [16],-7%
same,growth inhibition,[6]; at 11.0 µM,-2%
same,growth inhibition,[6]; at 33.0 µM,36%
same,growth inhibition,[6]; [17],68%
same,growth inhibition,[6]; at 50.0 µM,98% (active)
same,growth inhibition,[6]; at 100.0 µM,92% (active)
same,growth inhibition,[7]; at 1.2 µM,-50%
same,growth inhibition,[7]; at 3.7 µM,-40%
same,growth inhibition,[7]; at 11.0 µM,-24%
same,growth inhibition,[7]; at 33.0 µM,89% (active)
same,growth inhibition,[7]; at 100.0 µM,93% (active)
same,growth inhibition,[8]; at 1.2 µM,14%
same,growth inhibition,[8]; at 3.7 µM,7%
same,growth inhibition,[8]; at 11.0 µM,14%
same,growth inhibition,[8]; at 33.0 µM,62%
same,growth inhibition,[8]; at 100.0 µM,93% (active)
same,growth inhibition,[9]; [16],-10%
same,growth inhibition,[9]; [17],60%
same,growth inhibition,[9]; at 50.0 µM,77.3% (active)
same,growth inhibition,[10]; at 1.2 µM,-54%
same,growth inhibition,[10]; at 3.7 µM,-22%
same,growth inhibition,[10]; [16],7%
same,growth inhibition,[10]; at 11.0 µM,-33%
same,growth inhibition,[10]; at 33.0 µM,22%
same,growth inhibition,[10]; [17],94% (active)
same,growth inhibition,[10]; at 50.0 µM,97.5% (active)
same,growth inhibition,[10]; at 100.0 µM,92% (active)
same,growth inhibition,[11]; at 1.2 µM,-13%
same,growth inhibition,[11]; at 3.7 µM,-13%
same,growth inhibition,[11]; at 11.0 µM,-3%
same,growth inhibition,[11]; at 33.0 µM,89% (active)
same,growth inhibition,[11]; at 100.0 µM,93% (active)
same,growth inhibition,[12]; at 1.2 µM,-22%
same,growth inhibition,[12]; at 3.7 µM,-16%
same,growth inhibition,[12]; at 11.0 µM,8%
same,growth inhibition,[12]; at 33.0 µM,90% (active)
same,growth inhibition,[12]; at 100.0 µM,93% (active)
same,growth inhibition,[13]; at 1.2 µM,-25%
same,growth inhibition,[13]; at 3.7 µM,-20%
same,growth inhibition,[13]; at 11.0 µM,18%
same,growth inhibition,[13]; at 33.0 µM,90% (active)
same,growth inhibition,[13]; at 100.0 µM,89% (active)
same,growth inhibition,[14]; [16],-8%
same,growth inhibition,[14]; [17],93% (active)
same,growth inhibition,[14]; at 50.0 µM,98.2% (active)
same,growth inhibition,[15]; at 1.2 µM,-38%
same,growth inhibition,[15]; at 3.7 µM,-23%
same,growth inhibition,[15]; at 11.0 µM,-16%
same,growth inhibition,[15]; at 33.0 µM,26%
same,growth inhibition,[15]; at 100.0 µM,90% (active)

# Reference: PubChem BioAssay (NCI)
